# Assay outcomes: PubChem, National Center for Advancing Translational Sciences (NCATS)
# This is a sample that favours compounds with a hit; in the whole collection about 11% have one here.
# MCF10A rerep: inducers of DNA re-replication in MCF 10A breast cells; 350,000 compounds, 2.9% hits; AID 624296; Potency, µM (highest dose often 46.1 µM), inactives show at the top dose activity, positive = re-replication, hits mostly activators; MCF 10A DNA re-replication, Hoechst nuclear intensity, 48 h; note: potency is the fitted concentration of half-maximal effect; % of control where 0% means no effect; nearly all actives have a fitted effect of over 50% in size
# SW480 rereplic: induces DNA re-replication in SW480 colon adenocarcinoma cells. SW480 DNA re-replication, Hoechst DNA content imaging, 48 h. Potency, µM (top dose mostly 46.1 µM), for inactives: at the top dose re-replication activation, most hits filed as activators. 340,000 compounds, 1.8% hits. AID 624297; note: potency is the fitted concentration of half-maximal effect; % of control where 0% means no effect; nearly all actives have a fitted effect of over 55% in size
#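 Compounds, transferred as 23 nL by pin tool, were incubated with cells for 48 hr; DNA content per nucleus was then quantified by Hoechst staining and fluorescence plate imaging.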
# IL1B secr inh: blocks inflammasome-driven IL-1 beta release; THP-1 LPS/ATP IL-1B secretion, AlphaLISA, 16 h; stronger effect = lower value; activity change, % at 57.5 µM; 360,000 compounds, 4.7% hits; AID 743279; in the data active = activity change below about -50%; inconclusive = mostly about -30% to -49%; note: % is set by controls: 0 for no effect and ±100 for the full control effect
#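 THP-1 cells pretreated 1 hr with compounds (up to 57.5 uM final), then stimulated with LPS (250 ng/mL final) plus ATP (1.25 mM final); secreted IL-1B measured by AlphaLISA after 16 hr, decreased signal indicating inhibition.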
# Gal4-VP16 FLuc: counter-screen for ROR gamma inhibitors: Gal4-VP16 reporter; AID 2546; Potency, µM (doses to about 53.6 µM), for inactives: at the highest dose activity, negative = inhibition, actives largely listed as inhibitors; Drosophila S2 Gal4-VP16 UAS-luciferase, luminescence, 20 h; 310,000 compounds, 3.5% hits;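 note: Gal4-VP16 expression switched on by copper sulfate through the metallothionein promoter; potency is the fitted concentration of half-maximal effect; % is set by controls: 0 for no effect and ±100 for the full control effect; nearly all actives have a fitted effect of over 50% in size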
# RORg inh: ROR gamma (mouse) transcription inhibition. P51450. Drosophila S2 Gal4-RORgamma UAS-luciferase reporter, 20 h. Potency, µM (doses to about 53.6 µM), without a hit: top-dose activity change, negative = inhibition, hits mostly inhibitors. 310,000 compounds, 5.4% hits. AID 2551; note: potency is the fitted concentration of half-maximal effect; % is set by controls: 0 for no effect and ±100 for the full control effect; nearly all actives have a fitted effect of over 60% in size
# Target sequence (P51450 whole entry, looked up, the tested form may be a part): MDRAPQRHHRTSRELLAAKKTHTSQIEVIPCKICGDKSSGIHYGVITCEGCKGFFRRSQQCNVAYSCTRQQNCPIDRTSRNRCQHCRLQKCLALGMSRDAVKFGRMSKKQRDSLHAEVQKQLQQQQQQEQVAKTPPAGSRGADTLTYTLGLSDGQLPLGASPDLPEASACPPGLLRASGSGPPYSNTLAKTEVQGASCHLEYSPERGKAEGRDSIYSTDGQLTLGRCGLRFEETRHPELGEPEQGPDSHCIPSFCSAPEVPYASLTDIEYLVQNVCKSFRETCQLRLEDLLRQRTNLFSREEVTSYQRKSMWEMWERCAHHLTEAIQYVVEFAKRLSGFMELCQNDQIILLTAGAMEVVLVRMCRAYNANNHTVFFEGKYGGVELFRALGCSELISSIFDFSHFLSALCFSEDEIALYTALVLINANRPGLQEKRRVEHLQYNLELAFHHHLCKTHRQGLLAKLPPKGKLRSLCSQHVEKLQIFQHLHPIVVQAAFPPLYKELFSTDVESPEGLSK
#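 Luminescence from a UAS-regulated Photinus luciferase reporter in stably transfected Drosophila Schneider cells is measured; decreased signal marks ROR gamma inhibition. Fusion expression is induced by 700 uM copper sulfate for 20 hr.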
# * hit, by the source's call; ? = inconclusive; · = not tested or not shown. Unless noted, calls come from the whole dose curve; as a rule, active = well fitted curve in the direction sought with a large enough effect; inconclusive = small, poorly fitted or top-dose-only effect, or another doubt; inactive = no such curve, though single readings can be large; an effect the other way counts as inactive or inconclusive.
SMILES,MCF10A rerep,SW480 rereplic,IL1B secr inh,Gal4-VP16 FLuc,RORg inh
CC1CCC(C(=O)c2c(O)c3ccccc3oc2=O)CC1 (configuration not stated),9.3%,7.2%,-94.4*,-7.3%,-10.4%
COC(=O)c1c(NC(=O)c2ccc(S(=O)(=O)N3CCOCC3)cc2)sc2c1CCN(C)C2,?,?,-74.6*,-12.1%,-3.9%
CC(=O)c1cccc(NC(=S)N2CCN(S(=O)(=O)c3ccccc3)CC2)c1,0.7%,-2.0%,0.0,22.7%,?
C=CCSC1=N/C(=C\c2cccnc2)C(=O)N1c1ccc(OC)cc1,-69.8%,1.6%,11.6,-5.1%,-0.9%
CCCCN1C(=O)C(CC(=O)NCCCN(C)C)CC(C(=O)N(C)C)=C1C (configuration not stated),·,·,6.0,·,·
CCN(CC)C(=S)SSC(=S)N(CC)CC,14.6µM*,?,-109.9*,1µM*,1.12µM*
COCC(C)n1c(C)cc(C(=O)CN2c3cccc4cccc(c34)S2(=O)=O)c1C (configuration not stated),-8.1%,2.7%,-3.5,·,·
O=C(COc1ccccc1-c1ccccc1)NCc1ccco1,?,6.1%,-50.9*,?,?
O=C(N/N=C/c1c(O)ccc2ccccc12)c1ccc[n+](CCO)c1,11.8%,?,103.0,-2.1%,-58.9%
COc1ccccc1-c1cnc(C(O)c2ccc(F)cc2C)[nH]1 (configuration not stated),·,·,18.0,·,·
O=C(CC(=O)c1ccccc1O)c1ccc(F)cc1,?,?,37.4,?,14.1µM*
CCCCN(C(=O)CSCC(=O)Nc1ccc(C)cc1)c1c(N)n(CC(C)C)c(=O)[nH]c1=O,-3.7%,-20.5%,16.0,·,·
O=C(CSc1nnc(NC(=O)c2cccc(F)c2)s1)NCC1CCCO1 (configuration not stated),-0.5%,-4.3%,4.3,-18.4%,-30.1%
Nc1sc2c(c1C(=O)c1ccc(Cl)cc1)CCCC2,·,·,·,-0.2%,19.4%
C/C=C\C[C@@H](C)[C@@H](O)[C@H]1C(=O)N[C@@H](CC)C(=O)N(C)CC(=O)N(C)[C@@H](CC(C)C)C(=O)N[C@@H](C(C)C)C(=O)N(C)[C@@H](CC(C)C)C(=O)N[C@@H](C)C(=O)N[C@H](C)C(=O)N(C)[C@@H](CC(C)C)C(=O)N(C)[C@@H](CC(C)C)C(=O)N(C)[C@@H](C(C)C)C(=O)N1C,·,·,·,-4.5%,9.0%
N/C(=N\OC(=O)c1ccc(Cl)c(Cl)c1)c1ccccn1,6.1%,2.3%,15.4,?,?
COc1cc(C(=O)OCC(=O)N2CCC(C)CC2)cc2c1OCCO2,4.2%,-3.8%,-4.9,·,·
CSc1cccc(NC(=S)N(Cc2ccc(C)cc2)Cc2cccnc2)c1,-0.7%,15.0%,18.4,?,5.01µM*
Cn1c(O)c(N=Nc2ccccc2)c2ccccc21,19.7%,1.8%,19.7,3.1%,-13.2%
O=C(/C=C/c1cn(CC(O)CN2CCCCCC2)c2ccccc12)c1cccs1 (configuration not stated),14.6µM*,18.4µM*,-107.0*,-20.5%,9.5%
CC1(C)Cc2nc3sc4c(NCCO)ncnc4c3cc2CS1,-0.9%,-16.4%,-3.2,?,3.98µM*
CC(=O)Nc1ccc(-c2ccnc3c2CC(C(=O)Nc2cccc(N(C)C)c2)O3)cc1 (configuration not stated),·,·,-19.1,·,·
O=C(O)c1ccc(NC2=C/C(=N/S(=O)(=O)c3ccccc3)c3ccccc3C2=O)cc1,?,3.26µM*,-97.5*,7.94µM*,11.2µM*
CCOC(=O)C(CCc1ccccc1)NC1CCc2ccccc2N(CC(=O)O)C1=O (configuration not stated),29.9µM*,26.6µM*,·,-28.0%,-6.6%
O=C(CC(=O)c1c(F)cccc1Cl)c1ccccc1O,16.4%,17.3%,6.8,11.2µM*,20µM*
SMILES,MCF10A rerep,SW480 rereplic,IL1B secr inh,Gal4-VP16 FLuc,RORg inh
CN(C)Cc1ccccc1-c1cncnc1NC1CC1,·,·,·,2.5%,1.4%
CC(C)Nc1nc(NC(C)C)nc(N(C)N)n1,2.1%,-3.4%,41.1,8.8%,-1.2%
S=c1[nH]cc(Oc2ccc(Cl)cc2Cl)c(=S)[nH]1,16.4µM*,?,14.8,·,·
C=CCc1c(C)nc(-c2ccccc2)nc1N/N=C(\C)c1ccccc1,6.6%,2.8%,5.9,?,?
CC(=O)NC1CCCc2c1cnn2-c1ccc(C(C)(C)C)cc1 (configuration not stated),-0.5%,0.0%,-4.4,-29.1%,?
CCOC(=O)/C(=N\Nc1cccc(Cl)c1)Sc1nnc(-c2ccc(OC)cc2)n1C,10.6%,-3.9%,1.5,11.2µM*,3.55µM*
CCC1NC(=O)C(NC(=O)c2ncccc2O)C(C)OC(=O)C(c2ccccc2)NC(=O)C2CC(=O)CCN2C(=O)C(Cc2ccccc2)N(C)C(=O)C2CCCN2C1=O (configuration not stated),-0.3%,10.8%,·,-3.5%,32.5%
C#CCOc1c(Cl)cc(/C=N/NC(N)=S)cc1OCC,7.5%,-0.6%,23.6,?,14.1µM*
Cc1cccc(N2CCN(C(=S)Nc3ccc4nc(N5CCN(C)CC5)cc(C)c4c3)CC2C)c1 (configuration not stated),18.4µM*,18.4µM*,-72.4*,?,?
O=C(Nc1ccc(SC(F)F)cc1)c1ccc2nccnc2c1,9.6%,?,-97.3*,-18.7%,?
COc1cc(C(=O)N/N=C/C2CC=CCC2)cc(OC)c1OC (configuration not stated),3.66µM*,?,0.0,?,-35.8%
CCCC(=O)N1CCCC1(C)C(=O)Nc1ccc(-n2cncn2)cc1 (configuration not stated),·,·,-6.4,·,·
COc1cccc(NC(=S)NN2C(C)CCCC2C)c1 (configuration not stated),-1.2%,-7.9%,10.0,5.62µM*,2.24µM*
CCn1nc(C)cc1C(=O)N(C)C1CCCN(Cc2ccccc2F)C1 (configuration not stated),1.7%,2.3%,-1.1,0.4%,0.7%
CC(C)(C)c1ccc(OCCC(=O)NC2=NCCS2)cc1,-0.4%,3.2%,0.9,8.91µM*,3.55µM*
COc1cc(CNC2CCCC2)cc(Cl)c1OCc1ccccc1Cl,16.4µM*,?,-93.8*,-19.9%,-34.8%
Cc1cc(N2CCOCC2)nc2ccc(NC(=S)N3CCCCC3C)cc12 (configuration not stated),14.6µM*,18.4µM*,-66.8*,-4.3%,?
CC1CCN(CC(=O)Nc2ccccc2Sc2ccccc2)CC1,14.6µM*,?,5.1,?,3.5%
